For some assays here: Entries with a potency or affinity are not part of this list.
Columns and labels:
Set-up in all cases: scale not given: direction of the effect not stated beside the values
[1] = target: Protein translocase subunit SecA (Escherichia coli (strain K12)) (UniProt P10408); experiment: Assay to Identify E. coli SecA ATPase Inhibitors; format: functional; settings: 30 µM
[2] = target: T1, Ubiquitin-activating enzyme e1, putative (Leishmania donovani (strain BPK282A1)) (UniProt E9BSI1); experiment: Leishmania donovani Ubiquitin Activating Enzyme (LdE1); format: functional; settings: 30 µM
T1 sequence (whole entry): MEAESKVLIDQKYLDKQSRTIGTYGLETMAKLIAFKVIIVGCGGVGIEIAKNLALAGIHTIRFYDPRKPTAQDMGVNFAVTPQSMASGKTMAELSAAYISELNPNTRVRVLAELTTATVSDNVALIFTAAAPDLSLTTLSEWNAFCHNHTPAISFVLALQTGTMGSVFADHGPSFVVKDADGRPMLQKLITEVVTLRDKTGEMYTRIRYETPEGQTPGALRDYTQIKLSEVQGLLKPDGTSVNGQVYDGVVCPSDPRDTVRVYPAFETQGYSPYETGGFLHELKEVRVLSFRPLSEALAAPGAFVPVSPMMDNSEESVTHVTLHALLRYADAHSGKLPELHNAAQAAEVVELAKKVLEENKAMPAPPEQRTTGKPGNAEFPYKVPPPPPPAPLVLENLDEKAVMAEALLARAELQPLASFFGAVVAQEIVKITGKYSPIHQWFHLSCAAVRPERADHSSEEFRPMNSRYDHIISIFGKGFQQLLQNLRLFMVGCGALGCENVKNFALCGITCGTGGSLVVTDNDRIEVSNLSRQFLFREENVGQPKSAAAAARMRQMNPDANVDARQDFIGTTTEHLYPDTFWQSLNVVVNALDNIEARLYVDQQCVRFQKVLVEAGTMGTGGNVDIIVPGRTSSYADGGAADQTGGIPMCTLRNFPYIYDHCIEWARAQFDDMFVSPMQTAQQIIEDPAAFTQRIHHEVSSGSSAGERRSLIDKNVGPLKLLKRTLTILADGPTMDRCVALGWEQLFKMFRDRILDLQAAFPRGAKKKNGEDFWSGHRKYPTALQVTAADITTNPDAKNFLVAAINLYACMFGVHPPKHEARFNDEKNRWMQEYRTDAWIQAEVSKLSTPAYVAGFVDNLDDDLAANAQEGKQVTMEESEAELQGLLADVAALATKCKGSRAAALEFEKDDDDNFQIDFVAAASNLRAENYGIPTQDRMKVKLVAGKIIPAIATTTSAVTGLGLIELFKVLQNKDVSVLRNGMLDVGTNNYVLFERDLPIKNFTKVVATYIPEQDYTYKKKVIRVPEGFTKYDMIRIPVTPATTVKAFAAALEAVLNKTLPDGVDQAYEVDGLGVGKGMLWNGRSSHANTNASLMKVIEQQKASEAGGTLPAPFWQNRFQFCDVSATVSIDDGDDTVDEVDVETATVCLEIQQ

[3] = target: Sialic acid-binding Ig-like lectin 9 (Homo sapiens) (UniProt Q9Y336); experiment: Hs-Siglec9 ALPHAscreen SOP 20170721; settings: 10 µM
Trypanosoma cruzi = experiment: Trypanosoma cruzi phosphomannomutase and mannose-1-phosphate guanylyltransferase assay; format: functional; settings: 10 µM
[4] = target: T2, Arginase-2, mitochondrial (Homo sapiens) (UniProt P78540); experiment: in vitro enzyme assay to detect the production of urea directly proportional to the activity of Arginase II; format: functional; settings: 33.3 µM; also: in the data most compounds retested in dose-response had high values
T2 sequence (whole entry): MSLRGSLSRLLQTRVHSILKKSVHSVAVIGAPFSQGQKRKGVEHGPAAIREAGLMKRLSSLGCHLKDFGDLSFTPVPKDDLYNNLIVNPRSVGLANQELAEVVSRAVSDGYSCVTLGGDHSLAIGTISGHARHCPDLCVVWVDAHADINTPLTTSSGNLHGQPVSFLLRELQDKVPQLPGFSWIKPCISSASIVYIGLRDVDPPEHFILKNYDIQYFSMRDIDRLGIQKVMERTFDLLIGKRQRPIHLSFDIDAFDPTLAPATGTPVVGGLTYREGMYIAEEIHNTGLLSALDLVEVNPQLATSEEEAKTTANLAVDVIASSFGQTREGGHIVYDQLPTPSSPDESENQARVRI

[5] = target: T3, Proteasome subunit beta (Trypanosoma cruzi) (UniProt O96673); experiment: Trypanosoma cruzi proteasome chymotrypsin-like activity (TcProtChymo) assay.; also: in the data most compounds retested in dose-response had high values; format: functional; settings: 9.37 µM
T3 sequence (whole entry): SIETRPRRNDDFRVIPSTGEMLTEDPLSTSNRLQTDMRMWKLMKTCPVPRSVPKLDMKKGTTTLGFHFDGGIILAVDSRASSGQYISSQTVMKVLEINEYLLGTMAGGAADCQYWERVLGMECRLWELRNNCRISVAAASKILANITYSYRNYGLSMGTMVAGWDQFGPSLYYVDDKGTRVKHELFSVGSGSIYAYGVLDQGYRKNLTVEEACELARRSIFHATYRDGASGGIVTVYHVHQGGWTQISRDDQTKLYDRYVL

Homo sapiens = species: Homo sapiens; experiment: To identify inhibition of the IFN signalling (Jak-Stat) pathway via expression of an eGFP reporter gene under the control of an IFN-stimulated response element (ISRE) containing MxA promoter.; format: functional; settings: 30 µM
[6] = target: T4, Tyrosyl-tRNA synthetase, putative (Trypanosoma cruzi (strain CL Brener)) (UniProt Q4DSP6); experiment: Trypanosoma cruzi tyrosyl tRNA synthetase (TcYRS) _High Tyrosine SOP; format: functional; settings: 30 µM; also: in the data most compounds retested in dose-response had high values
T4 sequence (whole entry): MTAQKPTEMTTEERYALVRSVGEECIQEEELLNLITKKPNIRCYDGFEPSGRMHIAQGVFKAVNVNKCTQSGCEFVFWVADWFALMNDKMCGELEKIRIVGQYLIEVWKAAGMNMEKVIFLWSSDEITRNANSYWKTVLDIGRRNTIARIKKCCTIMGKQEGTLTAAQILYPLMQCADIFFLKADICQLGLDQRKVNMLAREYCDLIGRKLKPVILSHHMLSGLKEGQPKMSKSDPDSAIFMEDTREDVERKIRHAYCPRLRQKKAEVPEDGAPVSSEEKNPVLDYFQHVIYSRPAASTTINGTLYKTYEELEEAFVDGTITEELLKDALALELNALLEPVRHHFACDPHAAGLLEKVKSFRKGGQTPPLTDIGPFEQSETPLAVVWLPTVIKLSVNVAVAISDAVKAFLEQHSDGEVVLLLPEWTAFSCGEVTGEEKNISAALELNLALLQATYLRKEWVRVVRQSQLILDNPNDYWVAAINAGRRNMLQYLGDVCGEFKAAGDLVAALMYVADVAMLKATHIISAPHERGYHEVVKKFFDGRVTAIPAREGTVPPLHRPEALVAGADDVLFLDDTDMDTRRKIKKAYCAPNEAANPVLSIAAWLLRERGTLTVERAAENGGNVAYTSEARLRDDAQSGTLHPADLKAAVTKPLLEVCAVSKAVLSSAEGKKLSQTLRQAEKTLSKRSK

[7] = target: T4, Tyrosyl-tRNA synthetase, putative (Trypanosoma cruzi (strain CL Brener)); experiment: Trypanosoma cruzi tyrosyl tRNA synthetase (TcYRS) SOP; format: functional; settings: 30 µM
[8] = target: Chromo domain-containing protein 1 (Saccharomyces cerevisiae (strain ATCC 204508 / S288c) (Baker's yeast)) (UniProt P32657); experiment: ScCHD-1 Enzyme Inhibition Assay; format: functional; settings: 30 µM; also: in the data most compounds retested in dose-response had high values
Chain of Chromo domain-containing protein 1 (Saccharomyces cerevisiae (strain ATCC 204508 / S288c) (Baker's yeast)) (P32657 whole entry, the tested form may be a part): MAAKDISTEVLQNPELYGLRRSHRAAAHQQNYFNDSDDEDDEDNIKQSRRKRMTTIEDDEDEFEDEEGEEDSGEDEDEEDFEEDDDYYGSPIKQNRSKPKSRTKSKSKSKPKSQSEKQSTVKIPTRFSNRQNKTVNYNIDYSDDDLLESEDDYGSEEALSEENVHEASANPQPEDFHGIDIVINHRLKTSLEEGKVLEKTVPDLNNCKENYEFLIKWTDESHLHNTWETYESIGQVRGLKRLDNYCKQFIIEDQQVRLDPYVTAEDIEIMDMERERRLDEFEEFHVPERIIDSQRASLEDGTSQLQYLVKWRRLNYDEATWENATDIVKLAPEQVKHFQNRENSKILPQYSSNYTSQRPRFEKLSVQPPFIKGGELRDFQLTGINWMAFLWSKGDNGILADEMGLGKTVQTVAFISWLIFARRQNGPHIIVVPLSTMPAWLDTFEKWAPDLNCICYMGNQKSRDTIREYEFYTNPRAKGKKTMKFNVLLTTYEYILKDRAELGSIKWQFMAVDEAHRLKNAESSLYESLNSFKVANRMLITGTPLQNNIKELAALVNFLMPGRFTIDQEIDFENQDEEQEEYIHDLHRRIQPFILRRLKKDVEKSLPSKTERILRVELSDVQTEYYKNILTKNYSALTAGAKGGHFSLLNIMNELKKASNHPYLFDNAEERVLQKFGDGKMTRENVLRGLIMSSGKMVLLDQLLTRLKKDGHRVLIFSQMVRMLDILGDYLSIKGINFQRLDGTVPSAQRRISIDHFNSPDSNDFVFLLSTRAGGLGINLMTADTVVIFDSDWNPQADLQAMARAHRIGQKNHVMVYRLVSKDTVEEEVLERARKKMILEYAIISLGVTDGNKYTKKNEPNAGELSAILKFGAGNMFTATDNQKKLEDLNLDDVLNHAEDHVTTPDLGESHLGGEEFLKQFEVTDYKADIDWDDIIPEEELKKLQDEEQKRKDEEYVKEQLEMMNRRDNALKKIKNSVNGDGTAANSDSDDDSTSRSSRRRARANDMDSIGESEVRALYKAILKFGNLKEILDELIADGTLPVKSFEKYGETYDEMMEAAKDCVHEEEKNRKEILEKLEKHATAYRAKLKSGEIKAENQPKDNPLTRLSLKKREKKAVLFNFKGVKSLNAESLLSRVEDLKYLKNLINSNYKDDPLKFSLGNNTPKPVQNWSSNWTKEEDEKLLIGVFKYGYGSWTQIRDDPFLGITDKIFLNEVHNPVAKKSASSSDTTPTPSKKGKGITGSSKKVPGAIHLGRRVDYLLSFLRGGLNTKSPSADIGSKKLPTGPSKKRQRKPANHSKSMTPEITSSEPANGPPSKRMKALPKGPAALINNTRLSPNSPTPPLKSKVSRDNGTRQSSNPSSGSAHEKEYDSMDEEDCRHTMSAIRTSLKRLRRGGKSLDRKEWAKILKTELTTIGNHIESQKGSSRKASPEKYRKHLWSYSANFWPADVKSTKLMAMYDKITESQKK

Chain of Protein translocase subunit SecA (Escherichia coli (strain K12)) (P10408 whole entry): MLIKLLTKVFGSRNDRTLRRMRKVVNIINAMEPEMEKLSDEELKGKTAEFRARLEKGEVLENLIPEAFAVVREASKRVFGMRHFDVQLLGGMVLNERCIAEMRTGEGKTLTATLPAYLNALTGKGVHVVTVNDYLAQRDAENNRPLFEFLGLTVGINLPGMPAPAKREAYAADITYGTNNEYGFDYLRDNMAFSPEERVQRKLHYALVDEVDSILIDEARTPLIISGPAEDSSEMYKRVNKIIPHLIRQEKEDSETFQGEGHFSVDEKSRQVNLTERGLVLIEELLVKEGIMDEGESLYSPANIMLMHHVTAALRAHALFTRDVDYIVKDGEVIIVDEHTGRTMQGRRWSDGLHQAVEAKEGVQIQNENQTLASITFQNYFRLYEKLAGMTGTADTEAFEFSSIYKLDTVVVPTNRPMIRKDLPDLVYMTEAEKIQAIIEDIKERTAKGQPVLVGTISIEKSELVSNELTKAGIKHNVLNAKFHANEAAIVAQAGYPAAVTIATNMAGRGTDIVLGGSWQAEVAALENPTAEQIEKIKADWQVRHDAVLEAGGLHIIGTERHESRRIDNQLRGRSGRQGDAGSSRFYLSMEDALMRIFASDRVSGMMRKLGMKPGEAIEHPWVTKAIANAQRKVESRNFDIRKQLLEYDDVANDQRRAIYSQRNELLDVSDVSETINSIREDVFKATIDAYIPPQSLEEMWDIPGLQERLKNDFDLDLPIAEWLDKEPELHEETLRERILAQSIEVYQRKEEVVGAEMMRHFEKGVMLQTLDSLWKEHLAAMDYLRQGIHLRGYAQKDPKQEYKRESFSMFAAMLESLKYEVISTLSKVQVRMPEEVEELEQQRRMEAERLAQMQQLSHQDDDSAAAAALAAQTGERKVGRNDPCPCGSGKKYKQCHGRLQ
Chain of Sialic acid-binding Ig-like lectin 9 (Homo sapiens) (Q9Y336 whole entry): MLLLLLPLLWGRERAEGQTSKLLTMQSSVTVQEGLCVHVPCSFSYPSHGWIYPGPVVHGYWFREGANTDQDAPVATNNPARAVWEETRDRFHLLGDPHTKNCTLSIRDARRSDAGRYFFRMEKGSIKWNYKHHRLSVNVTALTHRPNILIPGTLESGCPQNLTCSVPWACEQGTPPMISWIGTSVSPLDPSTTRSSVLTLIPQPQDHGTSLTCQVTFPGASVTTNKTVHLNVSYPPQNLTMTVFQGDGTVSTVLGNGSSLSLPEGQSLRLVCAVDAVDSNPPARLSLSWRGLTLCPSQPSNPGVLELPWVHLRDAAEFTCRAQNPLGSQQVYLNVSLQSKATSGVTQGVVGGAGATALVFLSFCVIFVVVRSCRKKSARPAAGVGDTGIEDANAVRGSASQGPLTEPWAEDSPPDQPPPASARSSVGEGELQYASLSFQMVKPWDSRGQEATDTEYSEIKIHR

Row | Structure (SMILES) | Percent Effect [1] [%] | Percent Effect [2] [%] | Percent Effect [3] [%] | Percent Effect (Trypanosoma cruzi) [%] | Percent Effect [4] [%] | Percent Effect [5] [%] | Percent Effect (Homo sapiens) [%] | Percent Effect [6] [%] | Percent Effect [7] [%] | Percent Effect [8] [%]
1 | O=C(CO)N1CCc2onc(Cn3cccn3)c2C1 | -5.41 | 3.9 | 3.29 | 1.27 | -1.62 | 7.5 | -4.61 | 2.63 | 5.13 | 0.404
2 | CCOc1c(Cl)cccc1NCc1cc(C)on1 | -0.827 | 12.8 | -8.13 | -1.6 | 2.05 | 15.1 | 25.9 | 8.13 | 22.9 | -1.3
3 | CCN1CCN(c2ccc(CNC(=O)c3ccc(Cl)o3)cn2)CC1 | -0.96 | 21.3 | -3.96 | 2.41 | 6.21 | 18.4 | 0.841 | 7.89 | 15.4 | -10.4
4 | Cc1cncc(C(=O)N2Cc3ccccc3C3(CCN(C)CC3)C2)c1 | 0.817 | 1.3 | -5.76 | -4.38 | 4.05 | 3.09 | -17 | -2.63 | -15.4 | -3.41
5 | O=C(NCCCN1CCc2ccccc2C1)c1cccnc1O | -1.75 | 10.7 | 3.3 | -0.803 | 2.22 | 2.8 | 4.99 | 2.63 | 10.3 | -11.3
6 | O=C(CN1CCCC(Cn2cncn2)C1)NCCOc1ccccc1 (stereo not given) | 3.17 | -2.67 | 2.29 | -1.41 | 5.32 | 4.67 | 6.94 | 0.526 | 0 | -6.78
7 | Cc1nc(CN2CCCC(CCc3ccc(F)cc3F)C2)c[nH]1 (stereo not given) | -4.78 | -2.7 | 37.1 | 4.75 | 1.05 | 3.94 | -3.62 | 2.66 | 7.32 | -1.62
8 | COc1ccc(F)cc1CN1CCCC(c2cc(C(N)=O)[nH]n2)C1 (stereo not given) | -3.96 | 5.33 | 5.92 | 1.81 | -2.22 | 1.61 | 8.51 | 3.68 | 5.13 | -9.49
9 | COC(=O)Cn1c(=O)nc2n1C(=O)N(c1ccccc1)C2 | -4.54 | 5.41 | -1.57 | -7.27 | 5.94 | 9.76 | 17 | 3.72 | 9.76 | -2.64
10 | O=C(c1cc(C2CC2)on1)N1CC[C@]2(C[C@H](Oc3cccnc3)CO2)C1 | -7.12 | 1.3 | -0.278 | 6.52 | -12.2 | 6.27 | -3.24 | 1.58 | 5.13 | 0.522
11 | Cc1cc(C(=O)NCc2ccc(N3CCCC(C(N)=O)C3)cc2)no1 (stereo not given) | -3.67 | 10.7 | 2.55 | 3.01 | 4.88 | 11.1 | 3.86 | 2.63 | 5.13 | -7.24
12 | CCOCC1CN(Cc2cnn(C)c2)Cc2nn(C)cc21 (stereo not given) | 0.939 | -3.9 | -4.11 | -5.36 | 0.81 | 10.2 | 4.03 | -1.58 | 0 | 2.52
13 | Cc1cc(C(=O)O)cc(S(=O)(=O)Nc2ccc3c(c2)OCO3)c1C | -0.174 | 2.56 | -9.72 | 2.91 | 3.69 | 19.7 | -15.4 | -4.31 | 10.8 | -3.33
14 | COc1c(C2CCCN2C(=O)c2c[nH]c3ncccc23)c(C)nn1C (stereo not given) | -5.03 | 7.79 | 8.63 | -5.41 | 2.25 | 7.02 | 1.49 | 5.88 | 7.06 | -7.9
15 | CC(=O)NC1CCCN(C(=O)NCc2cccnc2N(C)C)C1 (stereo not given) | -1.76 | 16 | 3.66 | 0.402 | 6.65 | 11.4 | 11.5 | 8.95 | 15.4 | -11.3
16 | CC(Cn1cccn1)NC(=O)N1CCN(Cc2cccnc2)CC1 (stereo not given) | -6.34 | 7.79 | 1.46 | 1.87 | -1.02 | 11.2 | -5.12 | 5.88 | 23.5 | -16.2
17 | Cc1ccc(C(=O)N2CCC3(CC2)CC(N2CCCC2)C3)cc1 | -4.52 | 11.7 | 1.16 | -0.75 | 1.83 | 7.12 | -12.1 | 8.7 | 12.5 | -4.42
18 | Cc1ncc2c(n1)CCN(Cc1nc3ccccc3o1)C2 | -4.63 | 16 | -1.93 | 0.201 | -6.21 | 16 | -5.07 | 7.89 | 25.6 | -11
19 | Cc1ccc(CN2CCCn3c(nc(Cn4cncn4)cc3=O)C2)s1 | -8.68 | 11.7 | -3.78 | 2.43 | -1.22 | 7.5 | -3.95 | 4.74 | 12.8 | -1.68
20 | O=C(NCc1ccccc1-n1cccn1)N1CCN2CCCCC2C1 (stereo not given) | -4.48 | 0 | 9.91 | 0.803 | 2.22 | 1.78 | -2.71 | 2.63 | 10.3 | -8
21 | CCc1nc(C2CCCN2C(=O)CCn2cncn2)no1 (stereo not given) | -0.886 | 0 | 9.32 | -1.49 | 1.02 | 3.51 | 3.97 | 0.98 | -2.35 | -0.634
22 | Cc1ccccc1OCCC(=O)N1CCCC(n2cncn2)C1 (stereo not given) | -5.79 | 5.13 | 4.87 | 0.657 | 5.33 | 4.52 | 0.995 | 1.44 | 10.8 | -3.4
23 | CCc1nc(C2CCCN2C(=O)c2ncoc2CC)no1 (stereo not given) | -4.57 | 7.69 | 5.36 | 10.6 | -4.92 | -5.38 | -5.4 | 2.39 | 8.43 | 0.961

— ChEMBL document CHEMBL3988442, “University of Dundee, Small-Polar-MMV Screening Library” (2021)
